Compound activity deposited in PubChem by Broad Institute.
FadD28 FP inh: blocks FadD28 binding to the bisubstrate probe; fluorescence polarization; inhibition, % at 12.5 µM; hit rate 0.22% among 360,000; in the data active = inhibition above about 8.5%, passing the limit was not always enough
Vc quorum ag-1: inducers of Vibrio cholerae quorum light production without autoinducers | V. cholerae BH1578 lux reporter, luminescence, 6 h | activation, % at 18.7 µM | hit rate 0.16% among 350,000 | AID 588436; in the data active = activation mostly above about 9.7%, no sharp cut-off
BioA inh: blocks M. tuberculosis BioA enzyme activity | purified M. tuberculosis BioA enzyme, plate reader | inhibition, % at 9.99 µM | hit rate 0.096% among 360,000; in the data active = inhibition above about 40%
Yp Topo-I inh: Y. pestis Topo-I inhibition via cleavage products; Y. pestis Topo-I cleavage product accumulation, plate reader; activity, % at 10 µM; hit rate 0.064% among 360,000; AID 504884; in the data active = activity above about 50%, passing the limit was not always enough
TcdB GH inh: inhibitors of Clostridioides difficile toxin B glycohydrolase | inhibition, % at 9.99 µM | P18177 | hit rate 0.24% among 350,000 | TcdB glycohydrolase enzymatic assay, plate reader; in the data active = inhibition above about 10%
Target sequence (P18177 whole entry, looked up): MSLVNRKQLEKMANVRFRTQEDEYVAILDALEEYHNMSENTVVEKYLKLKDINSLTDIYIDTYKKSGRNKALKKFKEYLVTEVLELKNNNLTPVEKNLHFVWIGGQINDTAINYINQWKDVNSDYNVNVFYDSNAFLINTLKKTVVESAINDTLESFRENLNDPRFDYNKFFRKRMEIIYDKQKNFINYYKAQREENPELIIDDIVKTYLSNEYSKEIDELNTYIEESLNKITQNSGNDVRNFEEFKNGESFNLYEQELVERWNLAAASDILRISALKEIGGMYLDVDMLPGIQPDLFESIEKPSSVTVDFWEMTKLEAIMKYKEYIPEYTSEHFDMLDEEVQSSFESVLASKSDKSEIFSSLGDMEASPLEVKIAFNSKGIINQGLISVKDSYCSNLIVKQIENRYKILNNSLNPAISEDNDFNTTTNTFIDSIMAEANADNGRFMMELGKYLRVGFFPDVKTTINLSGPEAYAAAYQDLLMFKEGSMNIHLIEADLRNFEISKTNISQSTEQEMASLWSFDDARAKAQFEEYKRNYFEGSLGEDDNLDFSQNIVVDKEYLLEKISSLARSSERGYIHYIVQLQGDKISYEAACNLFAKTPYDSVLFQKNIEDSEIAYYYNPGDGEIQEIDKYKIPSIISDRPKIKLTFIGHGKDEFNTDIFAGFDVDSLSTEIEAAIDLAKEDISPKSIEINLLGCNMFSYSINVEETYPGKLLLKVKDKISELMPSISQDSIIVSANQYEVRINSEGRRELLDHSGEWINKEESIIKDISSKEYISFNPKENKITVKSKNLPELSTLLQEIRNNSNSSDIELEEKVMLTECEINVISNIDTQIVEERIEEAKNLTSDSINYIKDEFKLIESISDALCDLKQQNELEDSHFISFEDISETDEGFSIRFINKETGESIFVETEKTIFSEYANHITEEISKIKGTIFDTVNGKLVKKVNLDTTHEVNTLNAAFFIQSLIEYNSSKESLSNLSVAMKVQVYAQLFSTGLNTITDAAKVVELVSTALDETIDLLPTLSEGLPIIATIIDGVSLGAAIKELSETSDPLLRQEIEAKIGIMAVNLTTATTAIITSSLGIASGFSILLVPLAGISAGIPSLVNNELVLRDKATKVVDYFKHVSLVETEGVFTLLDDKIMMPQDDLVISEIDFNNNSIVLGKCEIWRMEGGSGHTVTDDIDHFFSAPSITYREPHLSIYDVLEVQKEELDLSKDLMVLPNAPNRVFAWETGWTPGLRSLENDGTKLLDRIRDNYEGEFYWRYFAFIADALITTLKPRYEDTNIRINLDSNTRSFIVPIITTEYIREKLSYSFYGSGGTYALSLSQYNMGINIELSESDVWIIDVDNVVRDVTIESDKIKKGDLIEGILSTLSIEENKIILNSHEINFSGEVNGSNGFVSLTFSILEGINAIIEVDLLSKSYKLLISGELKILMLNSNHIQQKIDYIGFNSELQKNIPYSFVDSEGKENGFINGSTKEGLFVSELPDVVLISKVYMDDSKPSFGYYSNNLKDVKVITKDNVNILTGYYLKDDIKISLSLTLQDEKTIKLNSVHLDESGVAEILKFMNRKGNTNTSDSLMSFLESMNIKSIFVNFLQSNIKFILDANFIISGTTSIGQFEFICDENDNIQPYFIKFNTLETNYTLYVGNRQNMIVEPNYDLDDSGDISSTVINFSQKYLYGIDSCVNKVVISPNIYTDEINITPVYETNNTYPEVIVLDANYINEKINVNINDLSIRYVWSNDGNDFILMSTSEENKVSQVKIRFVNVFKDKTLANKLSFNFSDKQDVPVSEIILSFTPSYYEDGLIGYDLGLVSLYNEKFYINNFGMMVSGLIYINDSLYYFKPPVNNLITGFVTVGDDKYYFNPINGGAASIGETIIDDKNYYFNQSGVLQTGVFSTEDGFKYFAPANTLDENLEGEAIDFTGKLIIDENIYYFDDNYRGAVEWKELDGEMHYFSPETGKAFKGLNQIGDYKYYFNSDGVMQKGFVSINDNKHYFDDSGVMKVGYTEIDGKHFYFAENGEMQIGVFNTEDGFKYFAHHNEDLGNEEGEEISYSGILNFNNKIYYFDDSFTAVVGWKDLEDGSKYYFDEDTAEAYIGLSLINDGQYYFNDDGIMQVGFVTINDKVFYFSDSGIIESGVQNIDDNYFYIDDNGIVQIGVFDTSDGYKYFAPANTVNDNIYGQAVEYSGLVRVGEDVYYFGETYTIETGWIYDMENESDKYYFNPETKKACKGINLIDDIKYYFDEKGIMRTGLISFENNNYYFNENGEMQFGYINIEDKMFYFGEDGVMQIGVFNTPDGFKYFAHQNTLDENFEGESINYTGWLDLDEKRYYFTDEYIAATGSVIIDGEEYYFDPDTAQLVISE
Vc quorum ag-2: quorum light induction in BH1578 reporter strain; shares compounds with Vc quorum ag-1; V. cholerae BH1578 lux reporter, luminescence, 6 h; activation, % at 50 µM; 620 tested, under 10 active; AID 602243; call rule not given here
Numbers without * were called inactive; i = inactive; . = no result shown. Most compounds without a hit are left out; they make up all but 0.58% or so of the library.

SMILES	FadD28 FP inh	Vc quorum ag-1	BioA inh	Yp Topo-I inh	TcdB GH inh	Vc quorum ag-2
O=c1[nH]nc(Cc2ccccc2)c2ccccc12	-3	0	0	9	.	.
COc1cccc(C(=O)Nc2ccc3c(c2)C(=O)N(C)C[C@H](OC)[C@@H](C)CN(C)[C@H](C)CO3)c1	.	.	-2	.	0	.
CCOc1ccc(-c2nc(C#N)c(N3CCN(CC)CC3)o2)cc1	-5	i	0	9	.	.
CO[C@H]1CN(C)C(=O)c2ccc(NS(=O)(=O)c3ccc(-c4ccccc4)cc3)cc2OC[C@H](C)NC[C@@H]1C	.	.	.	.	0	.
COC(=O)C(C)N(c1ccc(C)cc1)S(=O)(=O)c1c(C)[nH]c(=O)[nH]c1=O (stereo not given)	0	111*	0	0	1	0
O=C(OCc1cc(=O)n2ccsc2n1)c1ccc(OC(F)F)cc1	-1	13	1	10	0	0
CCCc1cc(Nc2ccccc2OCC)n2ncnc2n1	-3	3	0	8	.	1
CCOCCCN1CC(C(=O)NCCc2ccc(C)cc2)CC1=O (stereo not given)	-5	17*	-2	-1	.	0
COc1ccccc1CNC(=O)COC(=O)c1n[nH]c2ccccc12	0	12	.	6	.	2
CCn1nnnc1NCc1ccc(SC)cc1	-4	.	-1	1	3	i
CO[C@H]1CN(C)C(=O)c2cc(NC(C)=O)ccc2OC[C@H](C)N(C(=O)c2cnccn2)C[C@@H]1C	.	.	2	.	.	.
O=C(Nc1nc(-c2ccccc2)cs1)c1ccccc1NS(=O)(=O)c1ccc(F)cc1	2	0	.	-5	.	.
CCNC(=O)[C@H]1[C@H](CO)[C@H]2Cn3c(ccc(-c4ccccc4)c3=O)[C@H]2N1C(=O)C1CCCC1	.	.	2	.	-3	.
Cc1cccc(NC(=O)c2c(O)c3ccccc3n(C)c2=O)c1	-1	70*	-2	5	0	0
CCS(=O)(=O)Nc1ccc(C(=O)OC)cc1	-4	17*	0	1	.	0
COC(=O)Nc1ccc(S(=O)(=O)N2CCCC(C(=O)O)C2)cc1 (stereo not given)	1	i	.	5	0	.
Cc1ccc(S(=O)(=O)Nc2cc(C(=O)NCCN(C)C)ccc2N2CCCCC2)cc1	1	17*	5	1	.	0
O=S(=O)(c1ccc(NC(=S)N/N=C/c2ccc(O)c(O)c2)cc1)N1CCOCC1	0	-1	-1	-10	5	.
FC(F)Oc1ccccc1NC(=S)NCc1ccco1	-4	12	0	-6	.	0
CN(C)c1ccc(N=Nc2ccc(S(N)(=O)=O)cc2)cc1	-2	0	0	0	-5	.
Cc1cc2oc(=O)cc(-c3cc4ccccc4o3)c2cc1O	1	0	-2	-8	-1	.
COc1ccccc1NC(=O)CN1CCN(C(=O)C2CCCO2)CC1 (stereo not given)	-4	22	0	8	2	6
Cc1ccc(C(=O)OCC(=O)Nc2ccccc2)cc1NC(=O)c1ccco1	2	7	0	5	.	0
CC(=O)c1cc2c(cc1NS(=O)(=O)c1ccccc1)OCO2	-1	14	0	4	.	0
CCOC(=O)c1ccccc1NC(=O)COC(=O)C1=COCCO1	4	12	.	2	.	-1
SMILES	FadD28 FP inh	Vc quorum ag-1	BioA inh	Yp Topo-I inh	TcdB GH inh	Vc quorum ag-2
COc1ccc(NC(=O)CSc2ccc3c(c2)OCCO3)cc1OC	-1	25*	0	3	.	0
COc1ccccc1N1CCN(CCCOc2ccc(F)cc2)CC1	-3	12	0	5	.	0
O=C(NCC1CCCO1)C1CCN(C(=O)c2ccc(Cl)cc2)CC1 (stereo not given)	0	17*	0	5	.	0
COc1ccc(-c2ccc(-c3nnc(Cc4ccc(OC)c(OC)c4)o3)cc2)cc1	-4	14	-1	6	.	0
COc1ccc(C(=O)COC(=O)c2cccc(-n3cnnn3)c2)c(OC)c1	0	12	-1	-5	-1	0
CC12CCC(=O)N1C(C(=O)NNC(=O)COc1ccc(Br)cc1)CS2 (stereo not given)	-1	12	0	8	1	0
COc1ccccc1NC(=O)CN1CCOCC1	1	i	-1	0	-1	.
N#C/C(=C\c1ccc2c(c1)OCO2)C(N)=S	-5	1	0	-10	0	.
CCCc1cc2c(=O)c(-c3cscn3)c(C(=O)OCC)oc2cc1O	-2	0	0	-3	2	.
O=C(NCCN1CCOCC1)c1cccc(NS(=O)(=O)c2ccc(Br)cc2)c1	-1	23*	.	11	-1	14
COc1ccc(CC(=O)N2CCC(c3ccccc3)C2)cc1 (stereo not given)	-2	0	.	9	1	.
COCc1c(Br)c(C)nc(OCC(=O)N/N=C/c2ccco2)c1C#N	0	0	.	-3	0	.
Cc1ccc(C(=O)COc2cc(C)nc3nncn23)cc1	0	923*	.	-4	2	i
COc1ccc(CNC(=O)COc2ccc(F)cc2)cc1	-4	0	-1	0	2	.
Cc1ccc(Cn2c(SCC(C)C)nc3c2c(=O)[nH]c(=O)n3C)cc1	-5	25*	0	6	.	2
Cc1ccc(S(=O)(=O)NCC[C@H]2CC[C@H](NC(=O)NC(C)C)[C@@H](CO)O2)cc1	.	.	-1	.	-4	.
O=C(Cn1cccc1C(=O)c1ccccc1)NCCN1CCCCCC1	-1	12	0	-4	.	0
C=CCNc1nc(Cl)nc(NCc2ccco2)n1	-2	0	0	-4	0	.
COc1ccc(CC(=O)N2CCC(Nc3nc4ccccc4n3Cc3ccc(F)cc3)CC2)cc1	-8	15*	3	20	.	0
O=C(O)c1[nH]c2ccccc2c1-c1ccccc1	2	i	0	-4	.	.
CCCN1[C@@H]2Cn3c(ccc(/C=C/c4ccccc4)c3=O)[C@H]1[C@@H](C(=O)NCc1ccccn1)[C@@H]2CO	.	.	3	.	2	.
CCNC(=O)C[C@@H]1CC[C@@H]2[C@H](COC[C@@H](O)CN2Cc2ccc(Cl)c(Cl)c2)O1	.	.	1	.	0	.
COc1ccccc1CNC(=O)c1ccc(S(=O)(=O)N(C)c2ccccc2)cc1	-4	14	-1	21	-1	0
O=C(CCN1C(=O)/C(=C/c2cccc(Br)c2)SC1=S)Nc1cccnc1	-1	i	.	-4	0	.
COc1ccc(CNC(=O)C[C@H]2C=C[C@H](NC(=O)c3ccc4c(c3)OCO4)[C@H](CO)O2)cc1	.	.	.	.	0	.
CC(=O)N1[C@@H]2c3ccc(-c4cccc(F)c4)c(=O)n3C[C@@H]2[C@@H](CO)[C@@H]1C(=O)NCCCN(C)C	.	.	1	.	-1	.
